Measurements: PubChem BioAssay (NCI)
Compounds without any hit were thinned out: in the full panel of roughly 83,000, 20% have a hit.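 Treatment: one concentration, 48 hours, 96-well format. Scoring: percent growth, with anything below 10 considered active.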 Unmarked numbers belong to inactive results. Calls of active or inactive are those of the source.

Key:
Assay in all cases: NCI-60 one-dose screen, 48 h (100 = growth as untreated, 0 = no growth, -100 = all killed)
Conditions in all cases: 10 µM unless noted
SK-MEL-2 melanoma = system: SK-MEL-2 melanoma
EKVX NSCLC = system: EKVX NSCLC
SN12C renal = system: SN12C renal
UO-31 renal = system: UO-31 renal
TK-10 renal = system: TK-10 renal
ACHN renal = system: ACHN renal
CAKI-1 renal = system: CAKI-1 renal
A498 renal = system: A498 renal
CCRF-CEM leukemia = system: CCRF-CEM leukemia
MOLT-4 leukemia = system: MOLT-4 leukemia

SMILES	growth (SK-MEL-2 melanoma)	growth (EKVX NSCLC)	growth (SN12C renal)	growth (UO-31 renal)	growth (TK-10 renal)	growth (ACHN renal)	growth (CAKI-1 renal)	growth (A498 renal)	growth (CCRF-CEM leukemia)	growth (MOLT-4 leukemia)
CC(=O)[C@@H]1CC[C@]2(C(N)=O)CC[C@]3(C)[C@H](CC[C@@H]4[C@@]5(C)CCCNC(C)(C)[C@@H]5CC[C@]43C)[C@@H]12	86.2%	93.9%	86.5%	76.5%	120%	107%	93.1%	96.6%	88.3%	60.5%
COc1ccc(C(=O)c2nc3ccccc3n2CC(=O)c2ccc(F)cc2)cc1	72.4%	190%	92.7%	88.3%	84.2%	105%	115%	116%	79.6%	74.8%
NC(=O)CSSCC(N)=O	107%	86.7%	108%	93%	110%	100%	99%	127%	88.3%	76.8%
Cc1nc2ccc(Cl)cn2c1-c1nnc(SCc2ccc([N+](=O)[O-])cc2)o1	84.9%	65.3%	48.4%	39.5%	91.3%	31.3%	65.7%	48.7%	116%	93.7%
[O-][n+]1c(Cl)cc(Cl)c2ccccc21	123%	76.9%	101%	78.5%	125%	99.5%	92.6%	73.2%	87.5%	88.7%
COc1cc(/C=C2\COc3ccc(-c4ccccc4)cc3C2=O)cc(OC)c1	83.9%	102%	80.5%	77.1%	103%	88.7%	71.6%	95.5%	20.3%	30.7%
Cc1nnc2c(Cc3ccccc3)nc3ccccc3n12	110%	90.9%	99.6%	90.8%	101%	100%	88.3%	90.6%	91.1%	91.2%
CCOC(=O)c1cc(C(=O)c2ccc(OC)cc2)n2ccc(/C=C/c3cc[n+](CC(=O)c4ccc(OC)cc4)cc3)cc12	100%	87.8%	56.2%	72.7%	91.7%	70.2%	81.8%	67.6%	-22.5% (active)	49.8%
O=C1c2c(c3c4cccc(F)c4[nH]c3c3ccc4ccccc4c23)C(=O)N1O	51.5%	63.8%	41.5%	30.4%	91.1%	27.8%	29.4%	27.2%	7.09% (active)	3.29% (active)
Cc1ccc(-n2nc3c(c(C#N)c2=O)CC(c2ccccc2[N+](=O)[O-])C([N+](=O)[O-])=C3O)cc1 (stereo not given)	98.8%	77.1%	91.8%	61.8%	115%	86.4%	77.4%	95.9%	88.2%	87.6%
O=c1c2c(c(=O)n1O)c1c3ccc[nH]c3nc1c1nc3[nH]cccc3c12	99.4%	93.4%	80.5%	91%	117%	88.3%	68.9%	94.5%	28.5%	43.7%
NC(=S)N1N=C(c2ccccc2)CC1c1cn(-c2ccccc2)nc1-c1ccc(OCc2ccccc2)cc1 (stereo not given)	90.4%	78.3%	93.2%	84.7%	102%	100%	92.7%	94.5%	103%	98.7%
N#C/C(=C\c1ccccn1)c1nc2cc(Cl)ccc2s1	95.9%	56%	64.7%	44.3%	119%	75.8%	66.5%	64.6%	63.9%	75.6%
NS(=O)(=O)c1ccc(CCN2C(=O)C=CC2=O)cc1	98.2%	102%	110%	84.5%	89.7%	102%	94.8%	106%	99%	97.4%
COc1ccc2c(c1)oc1c(C)c3c(c(C)c12)C(=O)N(N)C3=O	93%	49.1%	38.7%	-45.8% (active)	-4.02% (active)	-23.7% (active)	34.2%	-7.39% (active)	55.8%	17.4%
CCOC(=O)CC1CSC(N/N=C/c2ccc(-n3cccn3)cc2)=N1 (stereo not given)	113%	108%	100%	90.9%	108%	109%	102%	97.8%	94.1%	97.3%
N#CC1C(C#N)C2c3ccccc3C=CN2C1C(=O)c1ccc(Br)cc1 (stereo not given)	98.3%	93%	88.6%	99.2%	111%	90.3%	89.8%	101%	99.2%	102%
OCc1cnc2ccccc2c1NC1CCCCCC1	100%	78.7%	93.8%	67.1%	96.2%	92.3%	73.1%	79.4%	85.1%	91.5%
CN(C)CCC(=O)c1ccc([N+](=O)[O-])cc1	109%	106%	99.1%	85.9%	98.2%	110%	96.3%	88.4%	97.2%	112%
CCOC(=O)C1=C(CCl)NC(=O)NC1c1ccc2c(c1)OCO2 (stereo not given)	69.5%	52.7%	20.1%	56.9%	57.3%	31%	47%	98%	10.8%	37.7%
O=C1c2ccccc2C(=O)c2c([N+](=O)[O-])ccc(Cl)c21	107%	113%	97.5%	76.6%	87.6%	85.5%	39.4%	105%	63.2%	86.2%
OCc1cnccc1NCCCCOc1ccc(Oc2ccccc2)cc1	81.6%	50.6%	70.7%	49.8%	66.1%	80.3%	70.7%	76.9%	53.9%	45.1%
NNC(=O)c1ccc(-n2nc(-c3ccccc3)c3ccccc32)cc1	79.3%	63.4%	75.1%	68%	110%	85.6%	76.5%	75%	37.2%	74.8%
N#C/C(=C\c1ccc([N+](=O)[O-])s1)c1nc2cc(Br)ccc2s1	-41.1% (active)	-30.8% (active)	-30.1% (active)	-52.1% (active)	4.33% (active)	-56.8% (active)	-2.73% (active)	109%	-19.5% (active)	-18.8% (active)
Oc1ccc(OCCOc2ccc(O)cc2)cc1	81.8%	75.4%	59.6%	4.76% (active)	87.9%	6.65% (active)	11.4%	100%	58.8%	60.8%
O=C1Nc2cc(Cl)ccc2/C1=C\c1c(-c2ccc(F)cc2)nc2ccccn12	23.7%	34.5%	19.1%	28.7%	72.7%	41%	21.5%	-17% (active)	7.67% (active)	-4.44% (active)
Cc1cc2c(c(C)c1Cl)C(=O)/C(=C/c1ccc(O)c(O)c1)O2	104%	98.7%	92.1%	72.2%	119%	92.7%	90.6%	106%	101%	108%
